Laboratory results from PubChem BioAssay (NCI).
Compounds without any hit were thinned out: in the full panel of roughly 83,000, 20% have a hit.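 Each cell line was grown in a 96-well plate and treated with one concentration of compound for 48 hours. Values below 10 were considered active.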 The source made the active and inactive calls.

System: M14 melanoma
Test: NCI-60 one-dose screen, 48 h (100 = growth as untreated, 0 = no growth, -100 = all killed)
Details: 10 µM unless noted

Structure (SMILES)	growth
N#Cc1c(-c2ccc(Cl)cc2)nc(SCc2ccc(F)cc2)nc1N1CCNCC1	72.8% (inactive)
Clc1ccc(-c2cn3cc(Cc4ccc(Cl)c(Cl)c4)sc3n2)cc1	20.2% (inactive)
COc1ccc(/C=N/NC(=O)c2[nH]c3ccc(Br)cc3c2-c2ccccc2)o1	-1.43% (active)
O=C(Nc1nc2ccc(O)cc2s1)c1cccc(C(F)(F)F)c1	50.1% (inactive)

System: HCT-15 colon
Test: as above
Details: 10 µM unless noted

Structure (SMILES)	growth
Cc1ccc2c(n1)C(=O)C(Cl)=C(Nc1cccc(C(C)C)c1)C2=O	32.4% (inactive)
Cn1cc(-c2cc(N)n3nc(-c4cn(C)c5ccc(F)cc45)cc3n2)c2cc(F)ccc21	4.58% (active)
Cn1c(SCC(=O)c2cccs2)nc2ccccc2c1=O	91.1% (inactive)
CCCC(=O)NC(c1ccc(N(CC)CC)cc1)c1cc(C)c2cccnc2c1O (stereo not given)	29.5% (inactive)
COC(=O)C1CCCN(S(=O)(=O)/N=C2\NC(=O)NC2=C(Cl)Cl)C1 (stereo not given)	80.7% (inactive)
O=C(N/N=C/c1ccc([N+](=O)[O-])s1)c1[nH]c2ccc(Br)cc2c1-c1ccccc1	4.77% (active)
C=C1CC[C@H]2[C@@](C)(CCC3OC(c4ccc(OCc5cn(C6CC(OC(C)=O)C(OC(C)=O)C(COC(C)=O)O6)nn5)cc4)OC[C@]32C)[C@@H]1/C=C/C1=CCOC1=O (stereo not given in full)	77.2% (inactive)
COc1ccc([C@@H]2c3[nH]c4ccccc4c3CC3C(=O)N(C4CCN(Cc5c(F)cccc5F)CC4)CC(=O)N32)c(OC)c1 (stereo not given in full)	47.5% [5.26 µM] (inactive)
O=C(N/N=C/c1ccc(Br)s1)c1[nH]c2ccc(Br)cc2c1-c1ccccc1	12.4% (inactive)
O=C1c2c(c3c4cccnc4[nH]c3c3ccc4ccccc4c23)C(=O)N1CCO	72.1% (inactive)
Nc1c(C(=O)Nc2ccc(C(F)(F)F)cc2)sc2nc(-c3cnccn3)cc(-c3cccs3)c12	78.6% (inactive)
CSc1ccc2c(c1)N(C(=O)/C(C#N)=C/c1c[nH]c3ccccc13)c1ccccc1S2	27.3% (inactive)
Cc1cc(C(=O)Nc2sc3c(c2C(N)=O)CCC(=O)C3)ccc1OCCN1CCCCC1	83.3% (inactive)
CN(C)c1ccc(/C=c2\sc3nc4ccccc4n3c2=O)cc1	107% (inactive)
CN(C)c1ccc(/C=C2\Cc3c(F)ccc(Br)c3C2=O)cc1	96.9% (inactive)
CN1CCN(Cc2ccc(NC(=O)c3cncc(C#Cc4cnc5ccc(N6CCSCC6)nn45)c3)cc2C(F)(F)F)CC1	-38.9% (active)

Structure (SMILES)	growth
COc1cc(/C=C/C(=O)c2ccc(C)cc2)ccc1Oc1nc(NCCO)nc(N2CCOCC2)n1	14.5% (inactive)
O=C(CSc1nnc(-c2ccc3nc(-c4ccc(Cl)cc4)[nH]c3c2)o1)Nc1ccc(C(=O)/C=C/c2ccc(Cl)cc2)cc1	89.8% (inactive)
C#Cc1nc(C2=C(C)C(=N\O)/C(=N/O)C2)cs1	94.5% (inactive)
CCOc1ccc2nc(NC(=O)c3ccc(C(F)(F)F)cc3)sc2c1	100% (inactive)
CC(O)C(NC(=O)C1CCCN1C(=O)CNC(=O)C1CC(=O)NCC(=O)NC(Cc2c[nH]c3ccccc23)C(=O)NC(Cc2ccc(O)cc2)C(=O)NCC(=O)NC(CO)C(=O)NC(CCC(N)=O)C(=O)NC(Cc2c[nH]c3ccccc23)C(=O)N1)C(=O)NCC(=O)NC(CCC(N)=O)C(=O)NC(CCCNC(=N)N)C(=O)NC(CC(=O)O)C(=O)O (stereo not given)	99.5% (inactive)
CC1=C(C)C(=O)C(Nc2ccccc2)=C(Cl)C1=O	94.2% (inactive)
CO/N=C1\CCc2c(sc(NC(=O)c3cccc(C(F)(F)F)c3)c2C(N)=O)C1	64.6% (inactive)
COc1ccc(CNS(=O)(=O)/N=C2\NC(=O)NC2=C(Cl)Cl)cc1	56.1% (inactive)
NS(=O)(=O)c1cccc(Nc2nc(SCC(=O)c3ccc([N+](=O)[O-])cc3)nc3ccccc23)c1	34.5% (inactive)
Cn1ccnc1C(=O)/C=C/c1ccc(NC(=O)Nc2ccccc2)cc1	12.4% (inactive)
CCOC(=O)c1sc(N)c(C(=O)OCC)c1C	45.4% (inactive)
CN(C)S(=O)(=O)c1oc(-c2ccccc2)nc1C#N	-11.6% (active)
O=C1Nc2cc(Cl)ccc2/C1=C\c1ccc(OCc2ccc(Br)cc2F)cc1	6.12% (active)
COc1cc(/C=C/C(=O)c2cc(OC)c(OC)c(OC)c2)ccc1OCc1ccccc1	13.3% (inactive)
NC(=O)c1cc(-c2ccc3ncnc(N4CCc5cc(F)c(Cl)cc54)c3c2)cnc1N	25.8% (inactive)
